Assay outcomes: PubChem, National Center for Advancing Translational Sciences (NCATS)
TDP1 cell noCPT: qHTS for Inhibitors of human tyrosyl-DNA phosphodiesterase 1 (TDP1): qHTS in cells in absence of CPT. DT40 Tdp1-/- hTDP1 cells, no CPT, ATP luminescence, 48 h. Potency, µM (top dose mostly 46.2 µM), for the others: top-dose activity change, negative = growth inhibition, actives largely listed as inhibitors. 420,000 compounds, 15% hits; also: % is scaled to controls: 0 for no effect and ±100 for the full control effect; nearly all actives have a fitted effect of over 55% in size
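Stably hTDP1-transfected Tdp1-null chicken DT40 cells were treated with library compounds minus camptothecin and grown for at least 48 hr at 37 °C, after which cellular ATP was quantified by luminescence.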
TDP1 cell CPT: growth inhibition of DT40 Tdp1-/-;hTDP1 cells with camptothecin (screen for TDP1 inhibitors) | chicken DT40 Tdp1-/-;hTDP1 cells + 20 nM CPT, ATP luminescence, 48 h | Potency, µM (top dose mostly 46.2 µM), without a hit: at the highest dose activity change, negative = growth inhibition, most hits filed as inhibitors | 420,000 compounds, 12% hits | AID 686979; also: % is scaled to controls: 0 for no effect and ±100 for the full control effect; nearly all actives have a fitted effect of over 55% in size
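Chicken DT40 Tdp1-/- cells complemented with human TDP1, 400 cells/well, exposed to compounds plus 20 nM camptothecin for at least 48 h at 37 C; viability read as ATP content by CellTiter-Glo luminescence.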
TGFb SMAD3 inh: inhibitors of TGF-b signaling. Potency, µM (series often up to 46.1 µM), for the others: at the highest dose activity, negative = inhibition, most hits filed as inhibitors. 410,000 compounds, 1.2% hits. HepG2 CAGA-GFP TGF-b/SMAD3 reporter, GFP fluorescence, 18 h; TGF-beta stimulated, 500 pg/mL final; also: % is scaled to controls: 0 for no effect and ±100 for the full control effect; nearly all actives have a fitted effect of over 65% in size
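Inhibition of TGF-beta-driven CAGA-GFP reporter expression in HEPG2 cells is measured by cellular GFP fluorescence after 18 h stimulation with 500 pg/mL recombinant TGF-beta in 1% FBS medium at 37 degrees C.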
ATXN2 expr inh: ATXN2 expression inhibition; HEK-293 ATXN2-luciferase reporter, luminescence, 24 h; Potency, µM (top dose mostly 57 µM), for inactives: at the top dose activity change, negative = inhibition, hits mostly inhibitors; 360,000 compounds, 0.72% hits; AID 1745845; also: % is scaled to controls: 0 for no effect and ±100 for the full control effect; nearly all actives have a fitted effect of over 55% in size
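ATXN2-luciferase reporter cells (luciferase flanked by upstream and downstream ATXN2 gene portions) were treated 24 h at 37 °C with compounds at up to 57 uM. SteadyGlo luminescence gave expression; GF-AFC fluorescence gave viability.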
HepG2 viability: HepG2 cytotoxicity, counter-screen for TGF-b inhibitors | HepG2 CAGA-GFP viability, ATP luminescence, 18 h | Potency, µM (series often up to 46.1 µM), inactives show at the top dose activity change, negative = cytotoxicity, actives largely listed as cytotoxic | 410,000 compounds, 0.76% hits
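CellTiter-Glo luminescence gave cytotoxicity after 18 hours at 37 degrees C. The cells were HepG2 CAGA-GFP in 1% FBS DMEM, stimulated with 500 pg/mL TGF-beta after compound addition. %Activity was normalised to no-cell wells (complete cell-killing) and DMSO (no toxicity), and curves were fitted and classified.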
S2 tox: cell viability loss in ATXN counter-screen; S2 cells (HEK-293 line with an ATXN2-luciferase reporter) viability, CellTiter-Fluor protease fluorescence, 24 h; Potency, µM (titrated, usually from 56.7 µM), hits mostly cytotoxic; 400,000 compounds, 0.49% hits; AID 651635; also: nearly all actives have a fitted effect of over 40% in size
Numbers without * were called inactive; i = inactive; ? = inconclusive; nt = no result given; ! = not confirmed by another sample. Sampled rows, rich in hits. Any-hit rate of the full collection: about 17%. Calls follow the shape of the dose curve; as a rule, active = well fitted curve in the direction sought with a large enough effect; inconclusive = small, poorly fitted or top-dose-only effect, or another doubt; inactive = no such curve, though single readings can be large; an effect the other way counts as inactive or inconclusive. Potency is read from the fitted curve at half-maximal effect.

SMILES | TDP1 cell noCPT | TDP1 cell CPT | TGFb SMAD3 inh | ATXN2 expr inh | HepG2 viability | S2 tox
O=C(c1cc2nc(-c3ccco3)cc(C(F)(F)F)n2n1)N1CCc2ccccc2C1 | 23.1µM* | ? | -4.1% | -7.4% | -9.4% | i
CCCCCCCC(=O)N/N=C/c1ccc(Br)cc1 | 14.6µM* | ? | -10.8% | 10.1% | -32.6% | i
Cc1cc(O)c(C(C)C)cc1N=Cc1ccc([N+](=O)[O-])cc1 | 16.4µM* | 7.31µM* | ? | ? | -12.4% | i
O=C(O)Cc1ccc2c(c1)N(S(=O)(=O)c1cccs1)CC(C(=O)O)O2 (configuration not stated) | 10.6% | -8.8% | -7.3% | -1.5% | 1.9% | i
C=CCNC(=S)NN=C1CCC(c2ccccc2)CC1 (configuration not stated) | -28.1% | -9.2% | 22.4% | -6.2% | 5.9% | i
CCCCN(C(=O)c1ccccc1Cl)C(CC(C)C)c1nc2ccccc2[nH]1 (configuration not stated) | ? | 20.6µM* | ? | -19.4% | -7.3% | ?
CCOC(=O)C1=C(C)C(c2ccccc2OC)NC(=S)N1 (configuration not stated) | -29.8% | -1.6% | -15.3% | -6.6% | -15.1% | i
COC(=O)c1cc2ccccc2n1S(=O)(=O)c1ccccc1 | -8.8% | 10.0% | 0.4% | 8.9% | -8.9% | i
C=CCn1c(=N)c(C(=O)NCCCOC)cc2c(=O)n3cccc(C)c3nc21 | ? | ? | 5.8% | -7.4% | -11.0% | nt
Cc1nn(-c2cc(C(F)(F)F)ccc2Cl)c2nc(C(Cl)(Cl)Cl)[nH]c(=O)c12 | -19.6% | 4.8% | ? | -13.0% | -23.6% | i
CCOC(=O)c1cnc(-n2nc(C)cc2C)nc1Oc1ccc(C(=O)OC)cc1 | -22.0% | 10.8% | 13.0% | -1.5% | 8.0% | i
CCc1ccc(-n2c(=S)sc3c(=O)[nH]c(SCC(=O)NC4CCCCC4)nc32)cc1 | -1.6% | -9.5% | -6.2% | nt | 2.5% | i
CCn1cc(C(=O)N(C)c2cc(C)ccc2C)c2cc(OC)c(OC)cc2c1=O | 20.6µM* | 25.9µM* | -1.9% | -14.2% | 1.9% | ?
Cc1ccc([C@H]2C(C(=O)O)=CCN2S(=O)(=O)c2ccc(C)cc2)cc1 | -10.4% | 0.2% | nt | nt | nt | nt
CCOC(=O)c1oc2ccccc2c1NC(=O)c1ccccc1OC | ? | ? | 22.4% | -9.5% | -20.4% | i
COc1ccc(NC(=S)NNC(=O)c2ccco2)c(OC)c1 | 10.8% | 5.1% | -20.9% | 3.6% | -21.8% | i
Oc1ccccc1-c1nnc(COc2ccc(Cl)cc2Cl)o1 | ? | 20.6µM* | 35.7% | 28.9% | 30.4% | i
CCOc1cc(S(=O)(=O)NCc2ccncc2)c(C)cc1C | -25.4% | -12.2% | 1.5% | -8.8% | -14.9% | i
COCCNC(=S)N1CCN(c2cccc(C(F)(F)F)c2)CC1 | 23.1µM* | ? | 0.0% | -35.8% | -22.1% | nt
CCCN1C(=O)C(O)(CC(=O)c2cccc(OC)c2)c2ccccc21 (configuration not stated) | 3.26µM* | 4.11µM* | -2.9% | -7.5% | 0.8% | i
CC(=O)c1ccc(C(=O)N2CCCC(Nc3ccccc3)C2)s1 (configuration not stated) | 9.1% | -8.3% | 16.6% | 1.6% | 5.3% | i
CCCC(=O)Nc1cccc(S(=O)(=O)N(C)c2ccccc2)c1 | ? | 16.4µM* | -0.7% | -0.9% | 5.4% | i
CSc1ncc(C(=O)Nc2ccccc2C(=O)c2ccccc2)c(C)n1 | -15.9% | -1.3% | 3.5% | 6.4% | 12.7% | i
NC(=NCCc1ccccc1)NC(=O)c1cc(Cl)ccc1O | 18.4µM* | ? | -14.3% | 3.1% | -5.0% | i
Cc1ccccc1Cn1c(SCc2ccc(C(=O)NC3CCCC3)cc2)nc2ccncc21 | ? | ? | ? | 2.9% | -12.3% | i
SMILES | TDP1 cell noCPT | TDP1 cell CPT | TGFb SMAD3 inh | ATXN2 expr inh | HepG2 viability | S2 tox
CCOC(=O)c1cccc(NC(=O)Nc2ccc3c(c2)N(C)C(=O)c2ccccc2S3)c1 | ? | 20.6µM* | ? | nt | -18.4% | nt
C(=N\Nc1nc(-c2ccccc2)cs1)/c1ccco1 | 14.6µM* | 20.6µM* | 1.0% | 90.5% | 27.0% | i
CN1/C(=C/C(=S)NC(=O)C2CCC2)C(C)(C)c2ccccc21 | 18.4µM* | 16.4µM* | 7.9% | 7.7% | 21.1% | i
Cc1cc(Cl)ccc1NC(=O)CCS(=O)(=O)c1cc2c(cc1C)NC(=O)CO2 | -27.4% | -18.7% | -29.9% | nt | -4.6% | nt
COc1ccc2c(c1)OC[C@H]1[C@H]2N2C(=O)c3ccccc3NC(=O)[C@@]2(C)[C@H]1c1ccccc1 | ? | ? | ? | -24.8% | -2.8% | ?
COc1ccc(NC(=O)CSC2=Nc3ccccc3C3=NC(Cc4ccccc4)C(=O)N23)cc1Cl (configuration not stated) | ? | 20.6µM* | -0.6% | -17.6% | 1.5% | ?
N#CC1=C(N)Oc2ccccc2C12C(=O)Nc1n[nH]c(-c3ccccc3)c12 (configuration not stated) | ? | 1.0% | ? | 6.3% | 7.0% | i
COc1ccc(C)c2sc(N(Cc3cccnc3)C(C)=O)nc12 | -44.8% | ? | -19.4% | nt | -35.1% | nt
COc1ccc(CCN2C(=O)CSC2=Nc2ccc(C(C)C)cc2)cc1OC | 9.2µM* | 14.6µM* | ? | -47.0% | -10.9% | i
CC(C)(C)C(=O)c1c(N)[nH]c(C(=O)c2ccccc2)c1-c1c(F)cccc1F | 20.6µM* | ? | nt | -3.8% | nt | ?
Cc1cccc(N(CC(=O)N(C)Cc2ccccc2)S(=O)(=O)c2ccccc2)c1C | 23.1µM* | ? | -7.9% | 0.0% | -17.0% | i
Cn1c(N)c(C(=O)CSc2nc(C3CC3)n(-c3ccccc3)n2)c(=O)n(C)c1=O | ? | -15.3% | 12.2% | nt | 2.7% | i
CN[C@@H](C)C(=O)N[C@H]1CN(C(=O)CC(C)C)CC[C@H]2CC[C@@H](C(=O)NC(c3ccccc3)c3ccccc3)N2C1=O | nt | nt | nt | -2.7% | nt | nt
Cc1cc(C)c(NC(=O)c2c(C)oc3c2C2=NCCN2C=N3)c(C)c1 | 16.4µM* | 16.4µM* | ? | -15.9% | 0.9% | i
COc1ccc(-n2c(=O)c3c4c(sc3n(Cc3ccccc3Cl)c2=O)CCC4)c(OC)c1 | 20.6µM* | ? | -21.6% | -1.5% | 3.8% | ?
